Assay results from PubChem BioAssay AID2240 (Broad Institute, 2010).
Screen size: about 37,000 compounds; about 100 (0.27%) were called active. No stated cut-off is given here; in the data, active means inhibition above about 85%; inconclusive means no clear call, values can overlap the other calls; inactive means below about 68%. The full list was thinned out, with actives kept by preference.

test: blocks MITF activity, primary screen, MITF inhibitor project, cell-based, luminescence (AID 2240); conditions: TRPM1 promoter luciferase, 24 h, hits give high values, concentration not given here;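 further: human melanocyte line stably carrying TRPM1 promoter luciferase reporter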

Compound | inhibition
C[C@@H]1CCCCO[C@H](CN(C)C(=O)C2CCCCC2)[C@@H](C)CN([C@H](C)CO)C(=O)c2cc(NC(=O)C3CCCCC3)ccc2O1 | -0.585% (inactive)
CN(c1ccc(C(=O)NCc2ccccn2)cc1)S(C)(=O)=O | -16% (inactive)
Cc1ccc(N(CC(=O)Nc2ccccc2Sc2ccccc2)S(C)(=O)=O)c(C)c1 | -5.49% (inactive)
C[C@@H]1CN([C@@H](C)CO)C(=O)c2cccc(NC(=O)c3nc4ccccc4s3)c2O[C@@H]1CN(C)Cc1ccc(Cl)c(Cl)c1 | 10.3% (inactive)
COc1ccc(CN(C)C[C@@H]2Oc3ccc(NS(=O)(=O)c4cn(C)cn4)cc3C(=O)N([C@@H](C)CO)C[C@H]2C)cc1 | -13% (inactive)
C[C@@H]1CN([C@H](C)CO)C(=O)c2cccc(N(C)C)c2O[C@H]1CN(C)S(=O)(=O)c1cn(C)cn1 | 8.04% (inactive)
CC1OC(OC2C(OC3C(O[C@H]4CC[C@@]5(C)C(CC[C@]6(C)C5CC=C5[C@@H]7CC(C)(C)C[C@@H](O)[C@]7(C)CC[C@]56C)C4(C)C)OC(C(=O)O)C(O)C3O)OC(CO)C(O)C2O)C(O)C(O)C1O (stereo partly drawn) | -6.6% (inactive)
Cc1ccc(NC(=O)c2cccc(N(C)C)c2)cc1NC(=O)c1ccc(O)cc1 | -40.4% (inactive)
O=C(NCCN1CCCCC1)Nc1cccc2ccccc12 | 5.31% (inactive)
C[C@H]1CN([C@@H](C)CO)C(=O)c2cc(NC(=O)c3ccncc3)ccc2O[C@H]1CN(C)Cc1ccc(C(=O)Nc2ccccc2N)cc1 | 20.5% (inactive)
O=C(Nn1cnc2ccccc2c1=O)c1ccccc1 | -19.3% (inactive)
C[C@H](CO)N1C[C@H](C)[C@H](CN(C)S(=O)(=O)c2cn(C)cn2)Oc2ccc(NS(=O)(=O)c3ccccc3)cc2C1=O | -1.93% (inactive)
C/C=C(/C)C(=O)O[C@H]1CC(C)(C)C[C@H]2C3=CCC4[C@@]5(C)CC[C@H](O[C@@H]6O[C@H](C(=O)O)[C@@H](O[C@@H]7O[C@H](CO)[C@H](O)[C@H](O)[C@H]7O[C@@H]7O[C@H](CO)[C@@H](O)[C@H](O)[C@H]7O)[C@H](O)[C@H]6O[C@@H]6O[C@@H](C)[C@H](O)[C@@H](O)[C@H]6O)C(C)(C)C5CC[C@@]4(C)[C@]3(C)[C@@H](O)[C@@H](O)[C@@]12CO (stereo partly drawn) | 93.6% (active)
C[C@@H]1CN([C@H](C)CO)C(=O)c2cc(N(C)C)ccc2O[C@@H]1CN(C)S(=O)(=O)c1cn(C)cn1 | 0.48% (inactive)
Cc1cc(C)c(NC(=O)CSc2nnc(-c3ccccc3)n2-c2ccc(F)cc2)c(C)c1 | 15.6% (inactive)
O=S(=O)(NCCc1ccccc1)c1ccccc1 | -1.44% (inactive)
Cc1ccc(C23CC4CC(CC(CN)(C4)C2)C3)cc1C | 94.1% (active)
C[C@@H]1CN([C@@H](C)CO)C(=O)c2cc(NC(=O)CCCN(C)C)ccc2O[C@@H]1CN(C)Cc1ccncc1 | 4.25% (inactive)
C[C@@H]1CCCCO[C@@H](CN(C)C(=O)Nc2cccc3ccccc23)[C@@H](C)CN([C@H](C)CO)C(=O)c2cc(NS(C)(=O)=O)ccc2O1 | -18.2% (inactive)
C[C@@H]1CN([C@H](C)CO)C(=O)c2cc(NC(=O)CCCCCC(=O)Nc3ccccc3N)ccc2O[C@H]1CN(C)C(=O)Nc1ccc(C(F)(F)F)cc1 | 1.03% (inactive)
CCc1ccc2c(c1)c1nc3ccccc3nc1n2CC(=O)OC | -10.5% (inactive)

Compound | inhibition
CNC[C@@H]1Oc2c(NC(=O)Nc3ccc(OC)cc3)cccc2C(=O)N([C@@H](C)CO)C[C@@H]1C | -2.63% (inactive)
Cc1ccc(S(=O)(=O)Nc2ccc3c(c2)C(=O)N([C@@H](C)CO)C[C@@H](C)[C@H](CN(C)Cc2ccc(C(F)(F)F)cc2)O3)cc1 | 24.8% (inactive)
C[C@H]1CN([C@@H](C)CO)C(=O)c2cccc(NC(=O)Nc3cccc4ccccc34)c2O[C@@H]1CN(C)C(=O)NC1CCCCC1 | 0.565% (inactive)
C=C1C(=O)O[C@H]2C3=C(C)C[C@H](OC(C)=O)C[C@]3(C)CC[C@@H]12 | 8.27% (inactive)
C[C@H]1CN([C@@H](C)CO)C(=O)c2cc(N(C)C)ccc2O[C@@H]1CN(C)Cc1ccccc1 | -14.1% (inactive)
Cc1ccc(C)c(NC(=O)CSc2nc(C)nc3sc(C)c(C)c23)c1 | 3.61% (inactive)
C[C@H]1CN([C@@H](C)CO)C(=O)Cc2cc(NC(=O)Nc3ccccc3)ccc2O[C@H]1CN(C)S(=O)(=O)c1cn(C)cn1 | -4.73% (inactive)
Cc1noc(C)c1NC(=O)Nc1ccc2c(c1)C(=O)N([C@H](C)CO)C[C@H](C)[C@@H](CN(C)C(=O)Nc1ccc(C(F)(F)F)cc1)O2 | -13.6% (inactive)
CC1=C(C(=O)OCc2ccccc2)OC(N)=C(C#N)C1c1ccc(F)cc1 (stereo not drawn) | -8.27% (inactive)
Nc1cc(N)nc(SCC(=O)c2ccc(Br)cc2)n1 | -22.1% (inactive)
O=C(CCn1nc(-c2ccc(Cl)cc2)c2ccccc2c1=O)Nc1ccc(Br)cc1 | -0.695% (inactive)
Cc1ccc(S(=O)(=O)Nc2ccc3c(c2)C(=O)N([C@H](C)CO)C[C@@H](C)[C@H](CN(C)Cc2ccccc2)O3)cc1 | -3.79% (inactive)
C[C@H](CO)N1C[C@H](C)[C@H](CN(C)C(=O)Nc2ccc3c(c2)OCO3)Oc2ccc(NC(=O)Nc3ccccc3)cc2CC1=O | -9.08% (inactive)
O=C(OC1=CC(=O)c2cccc3cccc1c23)c1ccccc1 | 26.1% (inactive)
CNC[C@H]1Oc2ccc(NC(=O)C3CCCCC3)cc2C(=O)N([C@H](C)CO)C[C@@H]1C | 4.94% (inactive)
C[C@@H]1CN([C@H](C)CO)C(=O)Cc2cc(NC(=O)Nc3ccc(C(F)(F)F)cc3)ccc2O[C@H]1CN(C)Cc1ccc(-c2ccccc2)cc1 | -11.6% (inactive)
O=C(CSc1nc2ccccc2s1)c1cc2ccccc2oc1=O | -18% (inactive)
CCCN(C)C[C@H]1OCCCC[C@@H](C)Oc2ccc(N(C)C)cc2C(=O)N([C@H](C)CO)C[C@@H]1C | 43.3% (inactive)
CCCCn1c(O)c(C#N)c(C)cc1=O | -16.6% (inactive)
CCCN1C(=O)C(NS(=O)(=O)c2ccc(N)cc2)(C(F)(F)F)C(C(=O)OC)=C1C (stereo not drawn) | 5.23% (inactive)
Cc1ccc(S(=O)(=O)N(C)C[C@H]2Oc3c(NS(=O)(=O)c4ccc(Cl)cc4)cccc3C(=O)N([C@H](C)CO)C[C@@H]2C)cc1 | 0.159% (inactive)

Compound | inhibition
CC(C)(C)c1ccc(S(=O)(=O)NCC(=O)Nc2ccc(F)cc2)cc1 | 1.01% (inactive)
Cc1ccc(NC(=O)CSc2nc3ccccc3s2)cc1[N+](=O)[O-] | -10% (inactive)
CS(=O)(=O)N(CC(=O)Nc1cc(C(F)(F)F)ccc1Cl)c1ccccc1Br | -1.7% (inactive)
C[C@@H]1CCCCO[C@@H](CN(C)Cc2ccncc2)[C@@H](C)CN([C@H](C)CO)C(=O)c2cc(NS(=O)(=O)c3cccs3)ccc2O1 | -6.77% (inactive)
O=C(CSc1nnc(-c2ccccc2)n1-c1ccccc1)c1cccc([N+](=O)[O-])c1 | 5.69% (inactive)
C[C@@H]1CN([C@@H](C)CO)C(=O)c2cccc(NS(=O)(=O)c3cn(C)cn3)c2O[C@H]1CN(C)Cc1ccc(Cl)c(Cl)c1 | -17% (inactive)
C[C@H](CO)N1C[C@H](C)[C@H](CN(C)CC2CC2)Oc2ccc(NC(=O)c3ccncc3)cc2C1=O | -11.7% (inactive)
C[C@@H]1CN([C@H](C)CO)C(=O)Cc2cc(NC(=O)CCCN(C)C)ccc2O[C@H]1CN(C)S(=O)(=O)c1cccs1 | -32% (inactive)
Cc1ccc(-n2c(SCC(=O)Nc3ccc(F)c(F)c3)nnc2-c2cnccn2)cc1 | -1.94% (inactive)
Cc1noc(C)c1S(=O)(=O)Nc1ccc2c(c1)CC(=O)N([C@H](C)CO)C[C@@H](C)[C@@H](CN(C)C)O2 | -9.62% (inactive)
Cc1noc(C)c1NC(=O)Nc1ccc2c(c1)C(=O)N([C@@H](C)CO)C[C@@H](C)[C@H](CN(C)Cc1ccc(C(F)(F)F)cc1)O2 | -0.382% (inactive)
Cc1ccc(S(=O)(=O)N(C)C[C@@H]2Oc3ccc(NC(=O)Nc4ccc(F)cc4)cc3C(=O)N([C@H](C)CO)C[C@@H]2C)cc1 | -19.7% (inactive)
COc1ccc(S(=O)(=O)N(C)C[C@@H]2Oc3ccc(NS(=O)(=O)c4cn(C)cn4)cc3C(=O)N([C@@H](C)CO)C[C@@H]2C)cc1 | -3.33% (inactive)
C[C@@H]1CCCCO[C@H](CN(C)C(=O)NC2CCCCC2)[C@@H](C)CN([C@H](C)CO)C(=O)c2cc(NS(=O)(=O)c3ccc(F)cc3)ccc2O1 | 0.476% (inactive)
Cc1nc(SCC(=O)O)[nH]c(=O)c1Oc1ccccc1 | -13.2% (inactive)
COc1ccc(-c2cnc3c(-c4ccsc4)cnn3c2)cc1 | 26.7% (inactive)
c1ccc(Cn2c3ccccc3c3nnc(SCc4ccc5nonc5c4)nc32)cc1 | 20.6% (inactive)
COc1ccc(S(=O)(=O)Nc2ccc3c(c2)CC(=O)N([C@@H](C)CO)C[C@@H](C)[C@@H](CN(C)C)O3)cc1 | -7.94% (inactive)
C[C@H](CO)N1C[C@H](C)[C@H](CN(C)C(=O)Nc2cccc3ccccc23)Oc2ccc(NS(C)(=O)=O)cc2C1=O | 4.6% (inactive)
COc1cc([N+](=O)[O-])ccc1NC(=S)NCc1cc(C)n(C)n1 | -13.2% (inactive)
COc1ccccc1NC(=O)CN(c1ccc(Br)c(C)c1)S(C)(=O)=O | -1.36% (inactive)
